# Source: PubChem BioAssay (NCI)
# This is part of a sample that, as a whole, favours compounds with a hit. Of some 79,000 tested, about 15% had one in any assay. Values without a mark were called inactive. The source made the active and inactive calls. Cut-off read from the data, not from the text of the source: active = growth inhibition above about 70%; inactive = the rest.
# Test: NCI Yeast Anticancer Drug Screen. Data for the rad50 strain (AID 155);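 note: 0% = growth of vehicle-only cultures of the same strain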
# Conditions: S. cerevisiae rad50 strain growth inhibition; at 50.0 µM; stronger effect = higher value
# Method in brief: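 Inhibition values express reduced yeast growth in compound-treated cultures relative to vehicle-treated controls.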
row,SMILES,growth inhibition
1,NC(N)=NOCC(=O)O,-7.2%
2,COC(=O)[C@@H](CO)NC(=O)OC(C)(C)C,-27.6%
3,OCCCCCCCCCCCO,16.9%
4,NC(=O)N/N=C1\CCCCC12CCCCC2,4.3%
5,N/C(=N\C(=O)OCCOC(=O)/N=C(/N)c1ccccc1)c1ccccc1,-3.5%
6,Cn1c(=O)c2c(ncn2C2C(=O)NNC2=O)n(C)c1=O,-7.15%
7,CSc1nc(=O)cc(N)n1C,1.65%
8,COC(=O)CCc1nc2ccccc2c(=O)[nH]1,6.45%
9,COC(=O)c1cc(-c2ccc3ccccc3c2)[nH]c(=O)c1C#N,34.4%
10,CC(=O)Nc1ccc(Cc2ccc3[nH]c(=O)cc(C)c3c2)cc1,-16.3%
11,O=C(O)c1nc(N=Nc2ccc(S(=O)(=O)O)cc2)[nH]c1C(=O)O,25.1%
12,S=C(NCCS)Nc1ccccc1,-0.6%
13,N#CNC(=O)c1ccc(Cl)cc1,-2.8%
14,CC(C)c1ccc2c(c1)CC[C@H]1[C@](C)(COCCC#N)CCC[C@]21C,-10.9%
15,O=c1cc(C=Nc2ccc(-c3csc(-c4ccccc4)n3)cc2)[nH]c(=S)[nH]1,97.2% (active)
16,N#Cc1c(C(=O)NN)c2c(-c3ccc4ccccc4c3)n[nH]c(=O)c2[nH]c1=O,20.4%
17,COc1cccc(/C=C2\C(=O)N(C(=O)c3ccc(NC(C)=O)cc3)N=C2C)c1,-43.9%
18,COc1ccc(C(=O)NC(=S)Nc2cc(C(F)(F)F)ccc2Cl)cc1,-18.6%
19,CC(C)=CC(=O)OC1C2C(C)C(=O)OC2C(O)C(C)C2C=CC(=O)C21C (stereo not given),3.15%
20,O=C(COc1ccc(Cl)cc1)Oc1c(Cl)cc(Cl)cc1Cl,96.4% (active)

row,SMILES,growth inhibition
1,CC(C)(O)CCC(C)(C)O,60.3%
2,CC(=O)Nc1cc(N)ccc1C,7.15%
3,CCOC(=O)C(C)(C(=O)OCC)c1c[n+]([O-])c2ccccc2c1[N+](=O)[O-],13.8%
4,CCCc1c(C(=O)O)c(-c2cccc3ccccc23)c(CCC)c2c1-c1cccc3cccc-2c13,54.5%
5,CC1CCCCN1S(=O)(=O)N(C)C (stereo not given),8.65%
6,Brc1ccncc1,-10.7%
7,CC1(C)COC(CCl)OC1,27.1%
8,COC(=O)c1nnn(-c2ccc(C)c(C)c2)c1C(=O)c1ccccc1,-2.7%
9,CC(=O)Nc1c(C(N)=O)cnn1-c1ccccc1,17.9%
10,CN(C)c1ccc(/C=C(\C#N)c2c(Br)cccc2Br)cc1,-20.1%
11,CCSC(N)=Nc1ccccc1 (tested in a mixture with another compound),13.2%
12,Nc1nc(N)c(-c2ccc(Cl)cc2)c(CNc2cccc([N+](=O)[O-])c2)n1,90.9% (active)
13,CC1(C)OC2CC(=O)OCC23C1CC(=O)C1(C)C3CCC2(C)C(c3ccoc3)OC(=O)C3OC321 (stereo not given),-7.65%
14,CC1CCCCC[N+]1(C)CCO (stereo not given),-8.5%
15,CCCCCCCCCCCCCCCCCCNC(=S)N(C)C,18.8%
16,O=S(=O)(OCCCC1CC2C=CC1C2)c1ccc(Br)cc1 (stereo not given),-1.7%
17,CC(=O)O[C@@H]1[C@H]2[C@@H](OC(=O)c3ccccc3)[C@@H](C)C[C@]2(O)[C@H](OC(C)=O)[C@@]2(C)[C@@H]3C[C@@](C)(OC(C)=O)C[C@@H](OC(C)=O)[C@@]3(OC(C)=O)C[C@@]12C,-7.55%
18,O=NN(CCCl)C(=O)NCCc1cccc[n+]1[O-],2.6%
19,O=C(O)c1c[nH]c2cc(OCc3ccccc3)ccc2c1=O,-4.1%
20,Cc1cccc(C[P+](C/C=C/c2ccccc2)(c2ccccc2)c2ccccc2)c1,98.8% (active)
